Measurements published in PubChem BioAssay (EPA / NIEHS).
Calls of active or inactive are those of the source. The calls were made as follows: active = hit-call score of the fitted dose curve at least 0.9, where 1 is the maximum; inactive = score below 0.9.

How the values were obtained:
Conditions in all cases: mRNA level, 48 h; actives raise or lower the signal
[1] = read-out: CYP2C9 (gene 1559); assay: LTEA_HepaRG_CYP2C9: Life Technologies and Expression Analysis (LTEA) Assay for CYP2C9 using HepaRG (AID 2283484)
How it was run: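 CYP2C9 transcript level, quantified by TaqMan qRT-PCR against three housekeeping genes, was fitted bidirectionally relative to 0.5% DMSO. HepaRG cultures were treated 48 h, in duplicate, at eight half-log concentrations topping at 100 uM.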

[2] = read-out: CYP2E1 (gene 1571); assay: LTEA_HepaRG_CYP2E1: Life Technologies and Expression Analysis (LTEA) Assay for CYP2E1 using HepaRG (AID 2283485)
How it was run: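 CYP2E1 transcript measured by Fluidigm qRT-PCR against three housekeeping genes in human HepaRG cells treated 48 h (top 100 uM, half-log steps, 0.5% DMSO vehicle). Gain or loss fitted relative to DMSO baseline.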

[3] = read-out: CYP4A11 (gene 1579); assay: LTEA_HepaRG_CYP4A11: Life Technologies and Expression Analysis (LTEA) Assay for CYP4A11 using HepaRG (AID 2283486)
How it was run: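 Differentiated HepaRG cells, serum-free induction medium, exposed 48 h in duplicate to 8-point half-log series from 100 uM in 0.5% DMSO. CYP4A11 mRNA measured by qRT-PCR, normalized to ACTB, GAPDH, POLR2A; bidirectional fit versus DMSO.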

[4] = read-out: Cytochrome P450 3A4 (Homo sapiens) (UniProt P08684); assay: LTEA_HepaRG_CYP3A4: Life Technologies and Expression Analysis (LTEA) Assay for CYP3A4 using HepaRG (AID 2283487)
How it was run: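 HepaRG, 48 h exposure, 8-pt CRC from 100 uM (half-log), 0.5% DMSO, duplicates; serum-free induction medium. Readout: CYP3A4 mRNA, qRT-PCR, ACTB/GAPDH/POLR2A normalization. Bidirectional fit vs DMSO.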

[5] = read-out: DNA damage-inducible transcript 3 (DDIT3), DDIT3 (gene 1649); assay: LTEA_HepaRG_DDIT3: Life Technologies and Expression Analysis (LTEA) Assay for DNA damage-inducible transcript 3 (DDIT3) using HepaRG (AID 2283488)
How it was run: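 DDIT3 transcript was quantified by qRT-PCR with ACTB/GAPDH/POLR2A normalization after 48 h chemical treatment of differentiated HepaRG cells in 0.5% DMSO. Dosing was eight-point, half-log, top 100 uM, duplicate wells. Curves fitted bidirectionally versus DMSO.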

[6] = read-out: Early growth response protein 1 (EGR1) transcription factor, EGR1 (gene 1958); assay: LTEA_HepaRG_EGR1: Life Technologies and Expression Analysis (LTEA) Assay for Early growth response protein 1 (EGR1) transcription factor using HepaRG (AID 2283490)
How it was run: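 EGR1 transcript levels quantified by qRT-PCR (Fluidigm arrays) against three housekeeping genes after 48 h chemical exposure of HepaRG cells. Eight-point half-log series topping at 100 uM, 0.5% DMSO vehicle, analyzed for gain or loss.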

[7] = read-out: Ezrin (EZR), EZR (gene 7430); assay: LTEA_HepaRG_EZR: Life Technologies and Expression Analysis (LTEA) Assay for Ezrin (EZR) using HepaRG (AID 2283491)
How it was run: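 Read-out is EZR transcript level by qRT-PCR, normalized to three housekeeping genes and fitted bidirectionally against the DMSO control. Human HepaRG cells received test chemicals for 48 h at eight half-log concentrations up to 100 uM in 0.5% DMSO.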

[8] = read-out: Cytochrome P450 3A7 (Homo sapiens) (UniProt P24462); assay: LTEA_HepaRG_CYP3A7: Life Technologies and Expression Analysis (LTEA) Assay for CYP3A7 using HepaRG (AID 2283492)
How it was run: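 HepaRG cells plated 48 h, then dosed in serum-free induction medium for 48 h at 8 concentrations (top 100 uM, half-log steps, 0.5% DMSO). CYP3A7 mRNA by qRT-PCR, normalised to ACTB/GAPDH/POLR2A; bidirectional fit versus DMSO.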

[9] = read-out: CYP3A5 (gene 1577); assay: LTEA_HepaRG_CYP3A5: Life Technologies and Expression Analysis (LTEA) Assay for CYP3A5 using HepaRG (AID 2283493)
How it was run: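 mRNA levels were quantified by qRT-PCR on Fluidigm arrays and normalized to three housekeeping genes. Differentiated HepaRG cells received 48 h exposure (top 100 uM, half-log steps, 0.5% DMSO vehicle, duplicate); bidirectional fitting versus DMSO.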

[10] = read-out: Fatty Acid-Binding Protein 1 (FABP1), FABP1 (gene 2168); assay: LTEA_HepaRG_FABP1: Life Technologies and Expression Analysis (LTEA) Assay for Fatty Acid-Binding Protein 1 (FABP1) using HepaRG (AID 2283494)
How it was run: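 FABP1 expression by TaqMan qRT-PCR, normalised to three housekeeping genes, in HepaRG cells after 48 h chemical treatment. Eight-point half-log series topping at 100 uM in 0.5% DMSO, duplicates; gain or loss fitted relative to vehicle.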

[11] = read-out: Cytochrome P450 4A22 (Homo sapiens) (UniProt Q5TCH4); assay: LTEA_HepaRG_CYP4A22: Life Technologies and Expression Analysis (LTEA) Assay for Cytochrome P450 4A22 (CYP4A22) using HepaRG (AID 2283495)
How it was run: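 qRT-PCR of CYP4A22 mRNA (Fluidigm TaqMan, normalized to three housekeeping genes) after 48 h chemical exposure of HepaRG cells; 8-point half-log series, top 100 uM, 0.5% DMSO vehicle. Bidirectional curve fitting vs DMSO baseline.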

[12] = read-out: Cytochrome P450 7A1 (Homo sapiens) (UniProt P22680); assay: LTEA_HepaRG_CYP7A1: Life Technologies and Expression Analysis (LTEA) Assay for Cytochrome P450 7A1 (CYP7A1) using HepaRG (AID 2283496)
How it was run: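 HepaRG, 48 h exposure, 8-pt half-log series from 100 uM, 0.5% DMSO vehicle, duplicates. Readout: TaqMan qRT-PCR mRNA vs three housekeeping genes; bidirectional curve fit against DMSO baseline.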

[13] = read-out: Glutathione S-Transferase (GSTA2), GSTA2 (gene 2939); assay: LTEA_HepaRG_GSTA2: Life Technologies and Expression Analysis (LTEA) Assay for Glutathione S-Transferase (GSTA2) using HepaRG (AID 2283497)
How it was run: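 GSTA2 transcript levels came from Fluidigm TaqMan qRT-PCR normalized to three housekeeping genes, fitted in both directions against DMSO. HepaRG cultures received chemicals for 48 h in serum-free induction medium (0.5% DMSO), 8 half-log concentrations up to 100 uM, duplicate.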

[14] = read-out: Glutamate-cysteine ligase catalytic (GCLC), GCLC (gene 2729); assay: LTEA_HepaRG_GCLC: Life Technologies and Expression Analysis (LTEA) Assay for Glutamate-cysteine ligase catalytic (GCLC) using HepaRG (AID 2283498)
How it was run: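 Expression by TaqMan qRT-PCR, normalized to three housekeeping genes (ACTB, GAPDH, POLR2A), with up- or down-regulation fitted against DMSO. HepaRG cells dosed in duplicate for 48 h with 8 half-log concentrations up to 100 uM, vehicle 0.5% DMSO.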

[15] = read-out: growth arrest and DNA damage 45 (GADD45G), GADD45G (gene 10912); assay: LTEA_HepaRG_GADD45G: Life Technologies and Expression Analysis (LTEA) Assay for growth arrest and DNA damage 45 (GADD45G) using HepaRG (AID 2283499)
How it was run: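 Differentiated human HepaRG cells in serum-free induction medium were exposed for 48 h to 8 half-log concentrations up to 100 uM in 0.5% DMSO, in duplicate. GADD45G mRNA was measured by TaqMan qRT-PCR, normalised to ACTB, GAPDH and POLR2A, and fitted bidirectionally against DMSO.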

[16] = read-out: Glutamate-cysteine ligase regulatory (GCLM), GCLM (gene 2730); assay: LTEA_HepaRG_GCLM: Life Technologies and Expression Analysis (LTEA) Assay for Glutamate-cysteine ligase regulatory (GCLM) using HepaRG (AID 2283500)
How it was run: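 GCLM expression quantified by qRT-PCR, normalized to three housekeeping genes, after 48 h chemical treatment of HepaRG cells in duplicate at 8 concentrations (top 100 uM, half-log steps, 0.5% DMSO). Changes fitted both directions against vehicle.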

[17] = read-out: Glutathione S-transferase M3 (GSTM3), GSTM3 (gene 2947); assay: LTEA_HepaRG_GSTM3: Life Technologies and Expression Analysis (LTEA) Assay for Glutathione S-transferase M3 (GSTM3) using HepaRG (AID 2283501)
How it was run: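 Differentiated HepaRG cells in serum-free induction medium were exposed in duplicate for 48 h to 8 half-log concentrations up to 100 uM in 0.5% DMSO. GSTM3 mRNA was measured by TaqMan qRT-PCR, normalized to ACTB/GAPDH/POLR2A, and fitted bidirectionally versus DMSO.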

[18] = read-out: Heat shock 70 kDa protein 1 (HSPA1A), gene 3303; assay: LTEA_HepaRG_HSPA1A: Life Technologies and Expression Analysis (LTEA) Assay for Heat shock 70 kDa protein 1 (HSPA1A) using HepaRG (AID 2283502)
How it was run: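 HSPA1A expression measured by qRT-PCR with ACTB/GAPDH/POLR2A normalization; curves fitted in both directions relative to DMSO vehicle. Exposure: 48 h in HepaRG cells, duplicate 8-point half-log series from 100 uM, 0.5% DMSO, serum-free induction medium.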

[19] = read-out: Hypoxia-inducible factor 1-alpha (Homo sapiens) (UniProt Q16665); assay: LTEA_HepaRG_HIF1A: Life Technologies and Expression Analysis (LTEA) Assay for Hypoxia-inducible factor 1 (HIF1A) Trancription factor using HepaRG (AID 2283503)
How it was run: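 HIF1A transcript level read by qRT-PCR (ACTB, GAPDH, POLR2A normalization) after 48 h chemical exposure of HepaRG cultures. Eight half-log concentrations, top 100 uM, 0.5% DMSO vehicle, duplicates; bidirectional curve fit against DMSO baseline.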

[20] = read-out: Pro-epidermal growth factor (Homo sapiens) (UniProt P01133); assay: LTEA_HepaRG_EGF: Life Technologies and Expression Analysis (LTEA) Assay for Epidermal growth factor (EGF) using HepaRG (AID 2283489)
How it was run: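 Differentiated human HepaRG cells, plated 48 h then switched to serum-free induction medium, were exposed for 48 h to test chemicals (8-point half-log series, top 100 uM, 0.5% DMSO). EGF mRNA was quantified by qRT-PCR, normalized to ACTB, GAPDH, POLR2A.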

Measured: AC50

Chain of Hypoxia-inducible factor 1-alpha (Homo sapiens) (Q16665 whole entry, looked up): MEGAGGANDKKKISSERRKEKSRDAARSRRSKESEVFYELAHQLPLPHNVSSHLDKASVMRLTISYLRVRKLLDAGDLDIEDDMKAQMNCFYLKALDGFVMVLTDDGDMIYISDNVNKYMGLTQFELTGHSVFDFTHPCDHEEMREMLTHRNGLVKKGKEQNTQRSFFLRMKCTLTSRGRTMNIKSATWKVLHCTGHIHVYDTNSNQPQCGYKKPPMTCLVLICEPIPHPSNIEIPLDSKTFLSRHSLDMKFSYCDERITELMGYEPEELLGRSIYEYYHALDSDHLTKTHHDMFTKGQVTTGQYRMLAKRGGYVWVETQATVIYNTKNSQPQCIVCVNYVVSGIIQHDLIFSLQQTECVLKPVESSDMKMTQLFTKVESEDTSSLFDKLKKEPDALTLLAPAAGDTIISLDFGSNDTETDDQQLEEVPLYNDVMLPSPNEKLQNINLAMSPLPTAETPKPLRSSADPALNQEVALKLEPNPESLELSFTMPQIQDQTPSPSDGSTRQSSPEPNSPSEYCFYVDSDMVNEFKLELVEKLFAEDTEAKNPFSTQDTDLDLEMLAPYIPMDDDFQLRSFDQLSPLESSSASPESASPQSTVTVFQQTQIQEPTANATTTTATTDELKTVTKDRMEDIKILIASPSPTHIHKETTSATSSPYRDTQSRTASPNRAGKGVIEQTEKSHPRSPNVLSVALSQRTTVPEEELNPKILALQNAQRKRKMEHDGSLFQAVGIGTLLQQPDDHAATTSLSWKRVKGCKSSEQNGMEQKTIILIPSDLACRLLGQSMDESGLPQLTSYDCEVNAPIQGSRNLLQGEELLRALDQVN
Chain of Cytochrome P450 3A7 (Homo sapiens) (P24462 whole entry, looked up): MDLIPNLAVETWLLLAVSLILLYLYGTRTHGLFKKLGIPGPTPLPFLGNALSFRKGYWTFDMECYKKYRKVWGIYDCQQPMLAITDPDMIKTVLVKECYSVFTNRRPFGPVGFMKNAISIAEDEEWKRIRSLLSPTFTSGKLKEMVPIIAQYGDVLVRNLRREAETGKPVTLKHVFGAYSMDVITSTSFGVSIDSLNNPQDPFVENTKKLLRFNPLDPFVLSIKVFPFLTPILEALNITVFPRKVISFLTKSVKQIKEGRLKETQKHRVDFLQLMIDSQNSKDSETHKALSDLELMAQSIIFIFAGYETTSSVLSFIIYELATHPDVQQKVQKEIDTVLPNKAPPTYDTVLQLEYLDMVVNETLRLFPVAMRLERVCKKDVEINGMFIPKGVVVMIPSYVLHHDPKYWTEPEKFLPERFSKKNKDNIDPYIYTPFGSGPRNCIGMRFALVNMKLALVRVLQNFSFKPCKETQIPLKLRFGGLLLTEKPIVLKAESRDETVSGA
Chain of Cytochrome P450 3A4 (Homo sapiens) (P08684 whole entry, looked up): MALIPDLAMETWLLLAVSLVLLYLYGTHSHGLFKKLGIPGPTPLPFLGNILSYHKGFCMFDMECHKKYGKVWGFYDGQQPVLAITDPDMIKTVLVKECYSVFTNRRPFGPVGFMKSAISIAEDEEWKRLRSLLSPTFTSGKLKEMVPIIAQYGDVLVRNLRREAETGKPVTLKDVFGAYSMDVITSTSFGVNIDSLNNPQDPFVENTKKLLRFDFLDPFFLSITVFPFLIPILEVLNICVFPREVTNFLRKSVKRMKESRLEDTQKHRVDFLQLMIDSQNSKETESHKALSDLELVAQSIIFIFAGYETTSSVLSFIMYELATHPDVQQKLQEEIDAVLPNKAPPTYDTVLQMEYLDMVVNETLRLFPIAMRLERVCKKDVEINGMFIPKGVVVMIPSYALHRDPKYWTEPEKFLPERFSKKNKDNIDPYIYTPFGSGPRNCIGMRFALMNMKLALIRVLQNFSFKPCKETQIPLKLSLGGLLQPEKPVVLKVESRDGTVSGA

COc1cccc(C(=O)NN(C(=O)c2cc(C)cc(C)c2)C(C)(C)C)c1C
active: [2] 23.5 µM | [4] 1.81 µM | [8] 5.42 µM | [12] 2.88 µM
not listed: [20]
inactive: all other assays above

CN(C)C(=O)Nc1cccc(C(F)(F)F)c1
active: [2] 50 µM | [4] 10.4 µM | [8] 7.66 µM
not listed: [11]
inactive: all other assays above

N#CSCSC#N
inactive: [5] | [20] | [6] | [7] | [14] | [15] | [17] | [18] | [19]
active: [1] 66.5 µM | [2] 82.9 µM | [3] 81.5 µM | [4] 77.2 µM | [8] 59.5 µM | [9] 50 µM | [10] 86.2 µM | [12] 50 µM | [13] 76.2 µM | [16] 80.6 µM

CCCCOC(=O)[C@@H](C)Oc1ccc(Oc2ccc(C#N)cc2F)cc1
active: [3] 32.4 µM | [11] 18.7 µM
inactive: all other assays above

Nc1c(Cl)cc([N+](=O)[O-])cc1Cl
active: [1] 63.8 µM | [2] 40.4 µM | [3] 67.4 µM | [4] 11.5 µM | [5] 35.1 µM | [6] 31.8 µM | [7] 50 µM | [8] 84.2 µM | [9] 27.5 µM | [10] 41.8 µM | [12] 50 µM | [13] 64.7 µM | [14] 88 µM | [15] 50 µM | [17] 50 µM | [18] 26.8 µM | [19] 86.6 µM
inactive: [16]

CCCCSP(=O)(SCCCC)SCCCC
active: [2] 63.4 µM | [3] 76.2 µM | [4] 26.1 µM | [5] 76 µM | [10] 92.5 µM | [12] 50 µM
not listed: [11] | [20]
inactive: all other assays above
